Rows were chosen to be rich in hits. Some 0.83% of all compounds tested hit in one or more screens of this group.
NCOA2 inhibitor: inhibits human steroid receptor coactivator 2; Q15596; HEK293 GAL4-SRC2 luciferase reporter, luminescence; hit rate 0.17% among 370,000; AID 651957; inhibition, % at 9 µM;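 active = inhibition above the mean inhibition of all tested compounds plus 3 SD, set per campaign, cut at about 52% in these data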;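 also: 0% = DMSO treated cells and 100% = cells given Gossypol at 36 µM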
NCOA3 inh: human NCOA3 inhibition; HEK293 GAL4-SRC3 luciferase reporter, luminescence; inhibition, % at 3.6 µM; Q9Y6Q9; hit rate 0.17% among 360,000;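 active = inhibition above a per-campaign cutoff, the mean of all compounds plus 3 SD, cut at about 60% in these data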;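 also: 0% = DMSO-treated cells and 100% = gossypol-treated cells at 36 µM; higher means less SRC3-driven luciferase light from the GAL4 reporter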
SRC1 inh: human NCOA1 inhibition; Q15788; inhibition, % at 3.6 µM; HEK293 GAL4-SRC1 luciferase reporter, luminescence; hit rate 0.12% among 360,000; AID 588354;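 active = inhibition above the campaign mean plus 3 SD, with each screening campaign given its own cutoff, cut at about 60% in these data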;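 also: 0% = DMSO treated cells and 100% = gossypol at 36 µM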
NR5A2 inv ag: inverse agonists of human LRH-1 (NR5A2) | O00482 | HEK293T StAR-luciferase reporter, LRH-1 transfected, 24 h | inhibition, % at 3.6 µM | hit rate 0.13% among 360,000;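 active = inhibition above the mean inhibition of all tested compounds plus 3 SD, cut at about 73% in these data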;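 also: 0% = DMSO wells and 100% = reporter-only cells lacking LRH-1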
Gli-Sufu antag: antagonists of Gli-Sufu signaling | Sufu-KO-LIGHT fibroblasts, Gli luciferase reporter luminescence | inhibition, % at 5 µM | hit rate 0.74% among 340,000 | AID 588413;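 active = inhibition above about 55%, limit read from the data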;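 also: 0% = DMSO-treated cells and 100% = wells with medium but no cells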
Gli antag conf: confirmation of Gli-SUFU pathway antagonists; shares compounds with Gli-Sufu antag; Sufu-KO-LIGHT cells, Gli luciferase reporter, luminescence; inhibition, % at 5 µM; hit rate 40% among 2,500; AID 602428;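 active = mean inhibition at 5 µM reaching about 45%, limit read from the data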;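 also: plate controls were DMSO-treated cells for no effect and wells lacking cells for full effect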
SufuKO cytotox: cytotoxic in Gli-SUFU antagonist counter-screen; shares compounds with Gli-Sufu antag; Sufu-KO-LIGHT cells cytotoxicity, ATP luminescence; cytotoxicity, % at 5 µM; hit rate 32% among 2,500; AID 651994;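 active = mean cytotoxicity at 5 µM above about 25%, limit read from the data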;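 also: cells exposed to compound overnight for roughly 16 to 18 hours; plate controls were DMSO wells with cells for no effect and medium without cells for full effect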
Wnt3a counter: inhibits Wnt3a reporter, counter-screen for Gli-SUFU antagonists; AID 651995; inhibition, % at 6.25 µM; Wnt-LIGHT cells, Wnt3a-driven luciferase reporter, luminescence; hit rate 20% among 2,500; shares compounds with Gli-Sufu antag;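 active = mean inhibition above about 25%, limit read from the data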
* hit, by the source's call; x = not tested or not shown.

SMILES | NCOA2 inhibitor | NCOA3 inh | SRC1 inh | NR5A2 inv ag | Gli-Sufu antag | Gli antag conf | SufuKO cytotox | Wnt3a counter
CCCCn1c(CN(C)Cc2ccccc2)nc2c1c(=O)n(C)c(=O)n2C | -2.5 | 30.9 | 1.7 | 24.8 | 60.2* | 52.4* | 20.1 | 22.0
O=C(c1ccncc1F)N1CCC(n2nnc3ncccc32)CC1 | 10.0 | x | x | x | x | x | x | x
Cc1ccc(S(=O)(=O)N2C[C@@H]3CCCC[C@@H]3[C@@H](C)[C@H]2c2cn(Cc3ccccc3)c3ccccc23)cc1 | 3.8 | 0.8 | -39.8 | 7.2 | 87.5* | 84.9* | 31.6* | 7.5
Cc1ccc(-n2c(SCC(=O)N/N=C/C=C\c3ccccc3[N+](=O)[O-])nnc2-c2ccccc2)cc1 | 5.6 | x | x | x | x | x | x | x
CC1CCN(CCCNC(=O)C2CCC(CNS(=O)(=O)c3ccccc3)CC2)CC1 (stereo not drawn) | 5.8 | 4.4 | 6.2 | 8.6 | 16.9 | x | x | x
COc1ccc(CNCC#Cc2ccccc2)c(OC)c1 | 8.1 | x | x | x | x | x | x | x
CSCCCNC(=O)c1oc(=O)c2ccccc2c1-c1ccc(C)cc1 | 11.6 | x | x | x | x | x | x | x
CC(C)Cc1nnc(NC(=O)CC(=O)Nc2ccccc2C(=O)O)s1 | -7.1 | 10.8 | -4.7 | 1.5 | -1.7 | x | x | x
O=C(Nc1ccccc1Cc1ccccc1)c1ccccc1NS(=O)(=O)c1ccc(Cl)s1 | 30.1 | 34.8 | 13.4 | 25.2 | 58.8* | 62.6* | 30.1* | 56.9*
C=COCCCNc1ncnc2sc(-c3ccccc3)cc12 | 14.5 | 26.9 | -12.8 | 3.6 | 61.2* | 47.8* | 38.8* | 2.2
CCn1nnc(NC(=O)C(c2ccccc2)c2ccccc2)n1 | -9.9 | -7.6 | 2.9 | 15.9 | 59.1* | 18.8 | 13.1 | -6.5
CCNC(=O)/C(C#N)=C/c1c(N(Cc2ccccc2)Cc2ccccc2)nc2ccccn2c1=O | -2.1 | 7.2 | 7.0 | 13.2 | 88.5* | 27.1 | -1.4 | -25.8
CN1CCN(NC(=O)c2ccc(F)cc2)CC1 | -18.6 | -11.2 | -15.6 | 12.2 | 23.7 | x | x | x
CCN(CC)S(=O)(=O)c1ccc(S(=O)(=O)N2CCCC(C(=O)NC3CC3)C2)cc1 (stereo not drawn) | 15.0 | -1.8 | -1.6 | 10.9 | 59.7* | 45.9* | 10.8 | 9.0
CC1CCCC=CC2CC(OC(=O)CN(C)C)CC2C(O)C=CC(=O)O1 (stereo not drawn) | 2.6 | 51.4 | 0.1 | 36.8 | 60.3* | 86.2* | 38.0* | 88.4*
c1ccc(CCNc2ncnc3ccccc23)cc1 | 14.9 | 11.2 | -22.0 | -53.7 | 55.2* | 57.6* | 28.8* | 24.4
Cc1nn(-c2ccccc2)c2sc(C(=O)NC3CCCCCCC3)cc12 | 2.8 | x | x | x | x | x | x | x
COc1cc(C)c(CN2CCC(n3nccc3NC(=O)C3CCOC3)CC2)cc1C (stereo not drawn) | -15.4 | 10.1 | -2.3 | -7.1 | 59.4* | 14.0 | 7.3 | -13.3
OCCC1CN(Cc2ccccc2O)CCN1CCCc1ccccc1 (stereo not drawn) | -3.4 | -6.3 | 3.7 | 7.8 | 54.0 | 30.0 | -0.6 | -42.9
COC(=O)C1CCN(C(=O)CN2CCC(C(=O)c3ccc(C)cc3)CC2)CC1 | -9.3 | x | x | x | x | x | x | x
Cc1ccccc1C1NC(c2ccccc2C)C([N+](=O)[O-])C(C)(C)C1[N+](=O)[O-] (stereo not drawn) | 16.7 | 11.9 | -3.7 | -4.8 | 54.0 | 16.5 | 10.8 | -16.2
COc1ccc(-c2nn(-c3ccccc3)cc2C=O)cc1[N+](=O)[O-] | -4.7 | -9.1 | -2.5 | -26.3 | 55.3* | 14.2 | 32.9* | 8.6
CCN(CCn1cccn1)C(=O)c1ccc(OC2CCN(C(=O)COC)CC2)cc1 | -12.1 | 0.1 | -3.0 | 13.7 | -9.2 | x | x | x
COc1ccc(NS(=O)(=O)c2ccc(-c3cnc(C4CC4)o3)cc2)cc1OC | 31.3 | 23.1 | 26.1 | 66.7 | 71.8* | 71.1* | 59.1* | 28.8*
COC(=O)[C@]12C[C@H](CC(=O)N3CCOCC3)C(=O)N(Cc3ccco3)C1=C[C@H](C(C)C)O[C@@H]2C1CC1 | -9.2 | x | x | x | x | x | x | x
SMILES | NCOA2 inhibitor | NCOA3 inh | SRC1 inh | NR5A2 inv ag | Gli-Sufu antag | Gli antag conf | SufuKO cytotox | Wnt3a counter
COc1ccc(CN2CCN(C(=O)CN3C(=O)C4C5C=CC(C5)C4C3=O)CC2)c(OC)c1OC (stereo not drawn) | 12.8 | 13.6 | -4.8 | 1.6 | 62.1* | 19.3 | 20.8 | -2.6
COc1ccc(C(=O)Nc2cc([N+](=O)[O-])ccc2N2CCN(C)CC2)cc1 | -0.7 | 8.1 | -23.0 | 15.4 | 6.1 | x | x | x
O=C(Nc1ccccc1)N1CCC(C(=O)N2CCCC(C(F)(F)F)C2)CC1 (stereo not drawn) | -0.3 | -4.4 | 1.9 | -20.4 | 92.2* | 22.6 | 14.1 | -46.6
CC(=O)C1(C(=O)NC2CCCC2)CC(c2ccccn2)=NO1 (stereo not drawn) | -1.1 | x | x | x | x | x | x | x
CCOC(=O)[C@]12CCCCC/C=C\1N(Cc1ccc(OC)cc1)C(=O)[C@H]2CC(=O)NCCC(C)C | -39.4 | x | x | x | x | x | x | x
COc1ccccc1OCCNC(=O)C1CC(=O)N(c2cccc(SC)c2)C1 (stereo not drawn) | -5.3 | 11.3 | 0.9 | 6.6 | 95.5* | 27.7 | 20.2 | -25.6
CC(CC(=O)N1CCN(c2cccc(Cl)c2)CC1)S(=O)(=O)c1ccc2c(c1)NC(=O)CO2 (stereo not drawn) | -21.2 | -0.1 | 9.2 | 17.3 | 58.7* | 51.0* | 20.3 | 0.2
COc1ccc(CN2CCC(CNC(=O)Nc3ccc(Cl)cc3)CC2)cc1 | 9.6 | x | x | x | x | x | x | x
CCN1CCN(CC(=O)N2N=C(c3cccs3)CC2c2ccc(OC)c(OC)c2)C(=O)C1=O (stereo not drawn) | 13.8 | 25.4 | 10.5 | 2.8 | -5.3 | x | x | x
c1ccc(-c2nn(-c3ccccc3)[n+](-c3ccccc3)n2)cc1 | 14.3 | 43.1 | 37.5 | 49.0 | 63.3* | 66.7* | 13.5 | 32.8*
CC(C)(C)[C@H]1COC(=O)[C@H](NC(=O)OCC2c3ccccc3-c3ccccc32)C/C=C\C[C@@H](CC(=O)N[C@H](CO)Cc2ccccc2)C(=O)N1 | -0.1 | 12.0 | -0.5 | 20.3 | 39.9 | x | x | x
CC(=O)c1cc(-c2ccc(-c3ccccc3)c(F)c2)c(=O)n2c1CCC2 | -1.8 | x | x | x | x | x | x | x
Cc1ccc(S(=O)(=O)N(CCc2ccccc2)CC(=O)N2CCOCC2)cc1 | -12.9 | x | x | x | x | x | x | x
COc1ccc(OC)c(NC(=O)C2CCCN(S(=O)(=O)c3c(C)noc3C)C2)c1 (stereo not drawn) | 0.2 | 19.4 | 16.0 | 10.4 | 3.1 | x | x | x
CC1=NN(C(N)=S)C(=O)C1N=Nc1ccc(O)cc1 (stereo not drawn) | 4.5 | -35.5 | -30.9 | -20.6 | 57.4* | 39.4 | 11.2 | -62.9
Cc1cc(C(=O)COc2cccnc2[N+](=O)[O-])c(C)n1Cc1cccs1 | 21.5 | 30.6 | 8.2 | -18.5 | 70.9* | 27.8 | 20.9 | 49.1*
COC(=O)C1CCN(C(=O)c2oc3c(Cl)cc(C)cc3c2C)CC1 | -36.9 | -66.8 | -254.1 | -193.4 | -103.0 | x | x | x
CCOC(=O)C1(C(=O)OCC)Cc2c([nH]c3ccccc23)[C@]2(N1)C(=O)N(C)c1ccc(Br)cc12 | -2.0 | x | x | x | x | x | x | x

Assay outcomes (PubChem)
